# Screening data from PubChem.
# L3MBTL1 inh: qHTS Assay for the Inhibitors of L3MBTL1; Lethal(3)malignant brain tumor-like protein 1 (Homo sapiens), Q9Y468; AlphaScreen L3MBTL1–H3K9me1 peptide binding; Potency, µM (highest dose often 57.1 µM), without a hit: at the top dose activity, negative = inhibition, actives largely listed as inhibitors; 230,000 tested, 0.66% active; AID 485360, 2010; note: nearly all actives have a fitted effect of over 60% in size
#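 First, the protein-peptide complex forms for 30 min at room temperature (L3MBTL1 50 nM, biotinylated H3K9me1 peptide 75 nM). Next, compounds are pin-transferred and incubated 30 min. Finally, AlphaScreen beads are added and read after 30 min.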
# BLM inh: qHTS Assay for Inhibitors of Bloom's syndrome helicase (BLM) | AID 2528, 2010 | recombinant BLM DNA unwinding, fluorescence dequenching | 350,000 tested, 0.2% active | RecQ-like DNA helicase BLM (Homo sapiens), P54132 | Potency, µM (titrated, usually from 56.1 µM), for inactives: at the top dose activity change, negative = inhibition, usual class: inhibitors;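 note: plate controls were vehicle for no effect and no enzyme for full effect; nearly all actives have a fitted effect of over 35% in size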
# Target sequence (P54132 whole entry, looked up): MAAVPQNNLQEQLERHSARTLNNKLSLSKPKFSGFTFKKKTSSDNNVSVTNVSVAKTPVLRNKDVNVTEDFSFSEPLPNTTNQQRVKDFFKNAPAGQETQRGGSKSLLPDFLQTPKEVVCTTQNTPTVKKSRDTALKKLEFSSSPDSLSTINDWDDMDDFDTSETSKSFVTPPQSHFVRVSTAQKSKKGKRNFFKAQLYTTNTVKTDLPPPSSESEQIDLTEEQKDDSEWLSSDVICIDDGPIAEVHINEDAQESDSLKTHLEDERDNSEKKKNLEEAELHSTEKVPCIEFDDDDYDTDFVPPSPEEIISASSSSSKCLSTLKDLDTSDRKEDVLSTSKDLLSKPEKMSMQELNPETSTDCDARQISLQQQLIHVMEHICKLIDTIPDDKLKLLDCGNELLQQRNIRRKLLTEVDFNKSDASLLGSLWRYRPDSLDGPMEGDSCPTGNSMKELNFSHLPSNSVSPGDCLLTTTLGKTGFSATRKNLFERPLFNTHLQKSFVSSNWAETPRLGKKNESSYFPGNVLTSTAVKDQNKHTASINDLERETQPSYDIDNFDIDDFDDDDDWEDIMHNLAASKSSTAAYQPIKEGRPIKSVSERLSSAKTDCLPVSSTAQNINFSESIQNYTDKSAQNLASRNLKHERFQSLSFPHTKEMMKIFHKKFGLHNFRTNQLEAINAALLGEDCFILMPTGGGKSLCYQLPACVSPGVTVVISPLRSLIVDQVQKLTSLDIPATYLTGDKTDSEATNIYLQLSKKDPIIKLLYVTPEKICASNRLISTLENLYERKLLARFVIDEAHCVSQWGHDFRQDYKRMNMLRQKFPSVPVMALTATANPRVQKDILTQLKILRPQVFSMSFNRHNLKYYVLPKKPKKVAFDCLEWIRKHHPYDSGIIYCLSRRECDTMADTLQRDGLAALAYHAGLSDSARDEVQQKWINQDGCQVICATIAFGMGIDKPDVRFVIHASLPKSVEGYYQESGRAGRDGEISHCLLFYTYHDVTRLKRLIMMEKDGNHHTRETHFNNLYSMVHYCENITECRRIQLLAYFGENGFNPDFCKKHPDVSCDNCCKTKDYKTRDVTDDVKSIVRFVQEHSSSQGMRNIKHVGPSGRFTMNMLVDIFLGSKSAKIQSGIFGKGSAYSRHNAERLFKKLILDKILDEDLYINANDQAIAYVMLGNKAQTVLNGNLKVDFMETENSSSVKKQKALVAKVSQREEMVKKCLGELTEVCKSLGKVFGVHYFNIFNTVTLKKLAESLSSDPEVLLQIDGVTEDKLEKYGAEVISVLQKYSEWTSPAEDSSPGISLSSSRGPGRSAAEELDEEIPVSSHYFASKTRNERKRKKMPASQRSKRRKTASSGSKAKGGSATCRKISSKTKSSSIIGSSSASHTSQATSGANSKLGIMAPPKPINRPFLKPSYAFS
# RECQ1 inh-1: qHTS Assay for Inhibitors of RecQ-Like Dna Helicase 1 (RECQ1). 240,000 tested, 0.54% active. Potency, µM (titrated, usually from 57.3 µM), for inactives: at the highest dose activity, negative = inhibition, hits mostly inhibitors. ATP-dependent DNA helicase Q1 (Homo sapiens), P46063. AID 2549, 2010. RECQ1 DNA unwinding, red fluorescence kinetic read;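 note: plate controls were vehicle for no effect and no enzyme for full effect; nearly all actives have a fitted effect of over 30% in size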
#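 50 nM RECQ1T1 preincubated 15 min with compound in Tris pH 8.0 buffer with MgCl2, DTT, Tween-20 and 2.5 ug/ml poly(dI-dC); started with 200 nM TAMRA/BHQ-2 forked duplex and 2 mM ATP. Unwinding read as fluorescence (525/598 nm), two reads 2 h apart.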
# APE1 inh: qHTS Assay for Inhibitors of the Human Apurinic/apyrimidinic Endonuclease 1 (APE1). recombinant APE1, TAMRA/BHQ-2 abasic DNA cleavage fluorescence. DNA repair nuclease/redox regulator APEX1 (Homo sapiens), P27695. Potency, µM (doses to about 65.8 µM), for the others: top-dose activity change, negative = inhibition, most hits filed as inhibitors. AID 2517, 2012. 350,000 tested, 0.35% active;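 note: plate controls were vehicle for no effect and reference inhibitor for full effect; nearly all actives have a fitted effect of over 55% in size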
#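 Incision of a quenched TAMRA/BHQ-2 THF abasic-site duplex (50 nM) by 0.75 nM APE1, after 15 min compound preincubation, measured as fluorescence increase over three 60 s reads. Values normalized to buffer, DMSO and NSC13755 control wells.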
# JMJD2E inh: qHTS Assay for Inhibitors of Human Jumonji Domain Containing 2E (JMJD2E). Potency, µM (highest dose often 57.1 µM), for the others: at the top dose activity change, negative = inhibition, usual class: inhibitors. 230,000 tested, 1.6% active. JMJD2E catalytic domain, FDH-coupled NADH fluorescence (FDH is formaldehyde dehydrogenase). Lysine-specific demethylase 4E (Homo sapiens), B2RXH2; active = well fitted inhibition curve with a large enough effect, not every such curve was filed as active; inconclusive = small, poorly fitted or top-dose-only effect, or another doubt; inactive = no such curve, though single readings can be large or run the other way;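 note: 0% = wells with enzyme and -100% = buffer wells without enzyme; nearly all actives have a fitted effect of over 50% in size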
# TDP1 block: qHTS Assay for Inhibitors of Tyrosyl-DNA Phosphodiesterase (TDP1). Tyrosyl-DNA phosphodiesterase 1 (Homo sapiens), Q9NUW8. recombinant TDP1, AlphaScreen DNA substrate cleavage. Potency, µM (top dose mostly 130 µM), without a hit: at the highest dose activity change, negative = inhibition, usual class: inhibitors. 350,000 tested, 0.28% active. AID 485290, 2010; note: nearly all actives have a fitted effect of over 40% in size
#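 AlphaScreen read-out: signal falls as enzyme removes the 3' tyrosine-FITC from a 5'-biotinylated DNA oligo (15 nM, 5 min, RT). Enzyme was E. coli-made recombinant Tdp1 at 1 nM, exposed to compound for 15 min beforehand; beads 10 ug/ml, 10 min.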
# RECQ1 conf: Confirmation qHTS Assay for Inhibitors of RecQ-Like Dna Helicase 1 (RECQ1); Potency, µM (series often up to 229 µM), inactives show at the highest dose activity change, negative = inhibition, actives largely listed as inhibitors; RECQ1 helicase DNA unwinding, fluorescence; shares compounds with RECQ1 inh-1; 610 tested, 28% active; note: nearly all actives have a fitted effect of over 45% in size
# ADP FP counter: Counterscreen for RECQ1 Inhibitors: ADP Fluorescence Polarization Displacement Assay; shares compounds with RECQ1 inh-1; ADP fluorescence polarization displacement counterscreen; Potency, µM (doses to about 228 µM), for the others: at the top dose activity change, negative = inhibition, usual class: inhibitors; 530 tested, 27% active; note: nearly all actives have a fitted effect of over 45% in size
# RECQ1 inh-2: Confirmation qHTS Assay for Inhibitors of RecQ-Like Dna Helicase 1 (RECQ1) - Round 2 Cherry Picks; shares compounds with RECQ1 inh-1; recombinant RECQ1 DNA unwinding, red fluorescence; Potency, µM (titrated, usually from 119 µM), inactives show top-dose activity, negative = inhibition, most hits filed as inhibitors; 1,100 tested, 15% active; AID 504841, 2011; note: nearly all actives have a fitted effect of over 50% in size
# * marks the source's active call; other numbers are inactive results; i = inactive; ? = inconclusive; / = not tested or not shown; [ ] = remark or other dose. The full list was thinned out, with hits kept by preference. Unless noted, calls come from the whole dose curve; as a rule, active = well fitted curve in the direction sought with a large enough effect; inconclusive = small, poorly fitted or top-dose-only effect, or another doubt; inactive = no such curve, though single readings can be large; an effect the other way counts as inactive or inconclusive. Unless noted, % is set by controls: 0 for no effect and ±100 for the full control effect; potency is the fitted concentration of half-maximal effect.
SMILES,L3MBTL1 inh,BLM inh,RECQ1 inh-1,APE1 inh,JMJD2E inh,TDP1 block,RECQ1 inh-2,others
Nc1cc(=O)[nH]c(SCC(=O)N2N=C(c3ccc(Cl)cc3)CC2c2ccco2)n1 (stereo not given),-9%,-3%,?,2%,5%,5%,-49%,
COc1ccccc1NC(=S)NC(=O)/C=C/c1ccco1,-20%,-19%,?,?,?,0%,?,
COc1ccc(S(=O)(=O)NCCSCc2ccco2)cc1,/,-16%,?,?,-11%,3%,-15%,
Cc1ccc(Cn2c(C(=O)O)c(CNCc3cccs3)c3ccc(C)cc32)cc1,/,-1%,/,/,/,5%,/,
N=C1/C(=C\c2coc3ccccc3c2=O)C(=O)N=C2SC(c3ccncc3)=NN12,/,?,?,-3%,281%,/,?,
O=C1CCCC2=C1C1(CCCC1)N=C(Nc1nc3cc(Cl)ccc3o1)N2,/,/,/,/,/,0%,/,
CCOC(=O)c1cc2c(ccn2C)n1Cc1ccccc1C,-25%,-9%,28µM*,-7%,?,5%,?,
Cc1ccc(N2CC(c3nnc(NC(=O)c4ccco4)s3)CC2=O)cc1C (stereo not given),/,0%,/,/,/,-4%,/,
O=C(O)CC(NC(=O)COc1ccc(Cl)cc1Cl)C(=O)O (stereo not given),-8%,1%,15%,2%,1%,-4%,/,RECQ1 conf=15%;ADP FP counter=5%
COc1ccc(Nc2ccc(OC)cc2)cc1,16µM*,-6%,5.6µM*,11%,?,8%,-25%,RECQ1 conf=?;ADP FP counter=20µM*
CC(=O)Nc1ccc(NC(=O)C(OC(=O)c2ccccc2)C(OC(=O)c2ccccc2)C(=O)O)cc1 (stereo not given),4%,-3%,-5%,2%,5%,0%,/,RECQ1 conf=17%;ADP FP counter=?
O=C(CSc1ccc(Cl)cc1)N1CCN(c2c(Cl)cccc2[N+](=O)[O-])CC1,-26%,-11%,8.9µM*,-4%,-1%,4%,-27%,RECQ1 conf=-6%[114 µM];ADP FP counter=-4%[91.9 µM]
C=CCN1C(=O)/C(=C2/Sc3ccccc3N2CC)SC1=S,8%,0%,/,-18%,/,/,/,
C/C(N)=C(/C#N)C(=O)COC(=O)C1Cc2ccccc2CN1S(C)(=O)=O (stereo not given),-27%,-15%,?,?,-1%,?,?,
Cc1ccc2c(c1)c1nnc(SCC(=O)N3CCCc4ccccc43)nc1n2CC(=O)O,1%,-8%,8%,2%,9%,0%,/,RECQ1 conf=16%;ADP FP counter=?
COc1ccc(O[C@H]2C=C[C@@H](c3ccccc3)O[C@H]2COC(=O)CC/C(C)=N\OC[C@@H](O)COCc2ccco2)cc1,/,-12%[12.4 µM],-12%[11.5 µM],?,/,12%[21 µM],/,
CC[C@H](C)[C@H](NC(=O)CNC(=O)[C@H](CCCNC(=N)N)NC(=O)[C@H](CO)NC(=O)[C@H](C)NC(=O)[C@H](Cc1ccc(O)cc1)NC(=O)[C@H](Cc1c[nH]c2ccccc12)NC(=O)[C@H](C)NC(=O)[C@@H]1CCCN1C(=O)[C@H](CC(N)=O)NC(=O)[C@@H](NC(=O)[C@H](CC(=O)O)NC(=O)[C@@H]1CCCN1C(=O)[C@@H](NC(=O)[C@H](CCCNC(=N)N)NC(=O)[C@@H](NC(=O)[C@H](CCC(=O)O)NC(=O)[C@H](CCSC)NC(=O)[C@H](CO)NC(=O)[C@H](Cc1cnc[nH]1)NC(=O)[C@H](CCCNC(=N)N)NC(=O)[C@H](Cc1cnc[nH]1)NC(=O)[C@@H](NC(=O)[C@H](CCCNC(=N)N)NC(=O)[C@@H](N)CO)[C@@H](C)O)[C@@H](C)CC)[C@@H](C)O)[C@@H](C)CC)C(=O)N[C@@H](CCCNC(=N)N)C(=O)N1CCC[C@H]1C(=O)N[C@H](C(=O)NCC(=O)N[C@@H](CCCNC(=N)N)C(=O)N[C@@H](Cc1ccccc1)C(N)=O)C(C)C,/,1%,18%,13%,/,17%,/,
CCN(CC)C(=O)CC(c1ccccc1)c1ccco1 (stereo not given),-1%,-4%,?,12%,-1%,0%,?,
O=C(COc1ccc2c(c1)CCC2)N1CCN(c2cccc(C(F)(F)F)c2)CC1,17%,-6%,35µM*,?,4%,3%,-14%,
COc1cc([N+](=O)[O-])cc(/C=N/NC(=O)c2ccc(NC(=O)c3ccc(C)cc3)cc2)c1O,-2%,-4%,i,2%,6%,-5%,/,
Cc1cc2cc(C(c3nnnn3Cc3ccco3)N3CCc4ccccc43)c(=O)[nH]c2cc1C (stereo not given),-29%,-24%,?,?,?,-4%,-7%,
Cc1nc2ccc(N)cc2s1,-1%,-2%,-13%,-4%,-25%,4%,/,
O=[N+]([O-])c1ccc(O)c(C=Nc2cccc3ccccc23)c1,3%,-3%,/,-3%,/,5%,/,
COc1ccc2c(c1)O/C(=C\c1ccco1)C2=O,/,3%,?,?,?,12%,-8%,
Cc1ccc(N(Cc2cccs2)C(=O)c2ccc(OC(C)C)cc2)cc1,/,-10%,/,/,/,-10%,/,
Cc1oc2cc3oc(=O)c(CCC(=O)N4C[C@H]5C[C@@H](C4)c4cccc(=O)n4C5)c(C)c3cc2c1C,2%,-5%,/,25%,/,/,/,
Cc1cc(OCC(F)(F)C(F)(F)C(F)(F)C(F)(F)C(F)(F)C(F)F)nc(N)n1,6%,-21%,28µM*,2%,-6%,2%,-20%,
CCOc1ccc(C2CC(=O)n3nc(-c4ccc(C)cc4)nc3S2)cc1 (stereo not given),/,-4%,/,/,/,/,/,
COCC(=O)N(C)C1(c2nnnn2CCOC(=O)Nc2cccc3ccccc23)CCCC1,?,-13%,32µM*,-9%,?,/,-9%,
O=C(O)C1Cc2[nH]cnc2C(c2cccc([N+](=O)[O-])c2)N1 (stereo not given),-4%,-6%,-5%,3%,?,2%,/,
